Experimental findings from PubChem BioAssay (NCATS) are described below.

For assay [1], the target named is Glutathione peroxidase 1 (Homo sapiens) (UniProt P07203). Put plainly: Primary qHTS Assay for Inhibitors of Recombinant Selenoprotein Glutathione Peroxidase 1 (GPX1) (AID 1845191). Also: nearly all actives have a fitted effect of over 65% in size. Also: potency is read from the fitted curve at half-maximal effect. In a few lines:
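GR-coupled readout: NADPH consumption tracked by fluorescence, ex 340/em 450 nm, at t=0 and after 15 min at RT. Final mix 10 nM GPX1, 1 mM GSH, 0.5 mM CHP, 0.5 mM NADPH, 100 nM GR, 0.01% BSA, following 30 min enzyme–compound preincubation.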
(In general: qHTS replaces the single test concentration by a dilution series.)

Assay [2] has as its target Phospholipid hydroperoxide glutathione peroxidase GPX4 (Homo sapiens) (UniProt P36969). As to the kind of experiment: Primary qHTS Assay for Inhibitors of Recombinant Selenoprotein Glutathione Peroxidase 4 (GPX4) (AID 1845192). Also: nearly all actives have a fitted effect of over 65% in size. Also: potency is read from the fitted curve at half-maximal effect. In short, it runs like this:
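Steps: GPX4 plus compound, 30 min RT; add GR/GSH/NADPH master mix; start with cumene hydroperoxide; read 340/450 nm fluorescence at 0 and 15 min. Finals were 200 nM GPX4, 1 mM GSH, 0.5 mM CHP, 0.5 mM NADPH, 100 nM GR.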

Assay [3] is described as follows: Quantitative High-Throughput drug screen in 47 multiple myeloma cell lines against the NCATS MIPE library collection: FR4_PLB cell viability assay (AID 1918924; also: nearly all actives have a fitted effect of over 35% in size; also: potency is read from the fitted curve at half-maximal effect). In short, it runs like this:
(§1)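 Steps: seed 500 cells per well; pin-transfer MIPE 4.0 library; incubate 48 h at 37C, 5% CO2, humidified; add CellTiter-Glo, 5 min room temperature; read luminescence.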

A short description of assay [4]: Quantitative High-Throughput drug screen in 47 multiple myeloma cell lines against the NCATS MIPE library collection: Delta47_JCRB cell viability assay (AID 1918925; also: nearly all actives have a fitted effect of over 45% in size; also: potency is read from the fitted curve at half-maximal effect). In a few lines: (§2)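 Viability readout: CellTiter-Glo luminescence following 5 min room-temperature incubation with reagent. Prior exposure: 48 h, 37C, humidified 5% CO2, 500 cells per well.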
A short description of assay [5]: Quantitative High-Throughput drug screen in 47 multiple myeloma cell lines against the NCATS MIPE library collection: AMO1_DSMZ cell viability assay (AID 1918927; also: nearly all actives have a fitted effect of over 30% in size; also: potency is read from the fitted curve at half-maximal effect). In short, it runs like this: as §2
Assay [6] is described as follows: Quantitative High-Throughput drug screen in 47 multiple myeloma cell lines against the NCATS MIPE library collection: ARP1_JJKsccF8 cell viability assay (AID 1918928; also: nearly all actives have a fitted effect of over 40% in size; also: potency is read from the fitted curve at half-maximal effect). In a few lines: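 CellTiter-Glo luminescence after 48 h exposure gives viability, scaled between DMSO-only (100%) and media-only (0%) controls. Library compounds are pinned onto 500 myeloma cells per well, incubated at 37C with 5% CO2.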

The nature of assay [7]: Quantitative High-Throughput drug screen in 47 multiple myeloma cell lines against the NCATS MIPE library collection: ARD_JJKsccE7 cell viability assay (AID 1918929; also: potency is read from the fitted curve at half-maximal effect). In a few lines: as §2
A short description of assay [8]: Quantitative High-Throughput drug screen in 47 multiple myeloma cell lines against the NCATS MIPE library collection: Karpas620_DSMZ cell viability assay (AID 1918959). Also: nearly all actives have a fitted effect of over 30% in size. Also: potency is read from the fitted curve at half-maximal effect. In short, it runs like this: as §1
The nature of assay [9]: Quantitative High-Throughput drug screen in 47 multiple myeloma cell lines against the NCATS MIPE library collection: EJM_DSMZ cell viability assay (AID 1918926; also: nearly all actives have a fitted effect of over 30% in size; also: potency is read from the fitted curve at half-maximal effect). In short, it runs like this: as §2
Assay [10] is described as follows: Primary fluorescence-based thiol-reactive (MSTI) qHTS assay for identification of artifact compounds. (AID 1845221).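 Also: series mostly up to about 54 µM; thiol-reactive compounds lower the probe fluorescence signal; nearly all actives have a fitted effect of over 65% in size.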 In a few lines: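 MSTI probe at 4 uM final in 2% DMSO/PBS pH 7.4; compounds, 1 h at room temperature in dark. Fluorescence Ex/Em 525/598 nm, normalised to Acetyl-MSTI and MSTI, fitted to 4-parameter Hill.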
Assay [11] deals with Nanoluciferase (engineered Oplophorus gracilirostris luciferase). As to the kind of experiment: Primary Nanoluciferase (NLuc) qHTS assay for identification of artifact compounds. (AID 1845222). Also: series mostly up to about 54 µM. In a few lines: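 Diluted conditioned medium from NLuc-expressing S16 cells treated with compounds for 15 min at room temperature, then Nano-Glo substrate added; luminescence read after 5 min. Percent inhibition versus no-enzyme and DMSO controls fitted to 4-parameter Hill equation.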

Assay [12] in a line: Primary redox qHTS assay for identification of artifact compounds. (AID 1845223). In a few lines: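 Redox-cycling detection via DTT (250 uM final) oxidation coupled to Amplex Red (25 uM)/HRP (250 mU/mL) in HBSS. 15 min preincubation plus 30 min after DTT, room temperature. Ex/Em 525/598 nm; 4-parameter Hill fit against DMSO and 10 uM DA3003.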

Structures are written as SMILES. Records with an inconclusive call do not appear. A structure can be active in one record and inactive in another. Active and inactive are the calls of the source. Calls follow the shape of the dose curve; as a rule, active = well fitted curve in the direction sought with a large enough effect; inconclusive = small, poorly fitted or top-dose-only effect, or another doubt; inactive = no such curve, though single readings can be large; an effect the other way counts as inactive or inconclusive.

Sequence of Phospholipid hydroperoxide glutathione peroxidase GPX4 (Homo sapiens) (P36969 whole entry, looked up): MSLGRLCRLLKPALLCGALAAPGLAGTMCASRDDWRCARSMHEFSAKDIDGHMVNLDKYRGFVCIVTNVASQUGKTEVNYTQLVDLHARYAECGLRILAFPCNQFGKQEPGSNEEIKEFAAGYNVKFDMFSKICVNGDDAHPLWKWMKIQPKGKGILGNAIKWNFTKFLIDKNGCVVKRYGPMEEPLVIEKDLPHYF
Sequence of Glutathione peroxidase 1 (Homo sapiens) (P07203 whole entry, looked up): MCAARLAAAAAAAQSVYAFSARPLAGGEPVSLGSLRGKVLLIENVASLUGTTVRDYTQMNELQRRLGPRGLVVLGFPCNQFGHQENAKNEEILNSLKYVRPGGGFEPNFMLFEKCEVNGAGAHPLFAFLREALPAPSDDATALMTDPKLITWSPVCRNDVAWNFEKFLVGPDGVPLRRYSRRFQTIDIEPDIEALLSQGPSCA

As for `CCN(c1ccccc1)c1cc(NC)[n+](C)c(C)n1`, the Potency result in assay [1], in assay [2], in assay [3], in assay [4] and in assay [8] was “inactive” in each case. Also, the Potency in assay [5] was 0.743 µM (active); in [6], 23.5 µM (active); in assay [7] it was 13.2 µM (active).

Turning to `C[C@]1(c2nc3c(C(N)=O)cccc3[nH]2)CCCN1`, the Potency entry in assay [1], in assay [2], in assay [3], in assay [9], in [6] and in assay [7] was “inactive” in each case. In addition, the Potency result in [8] is “inactive”.

Turning to `COc1ccc([C@@H]2CC(=O)c3c(O)cc(O[C@@H]4O[C@H](CO[C@@H]5O[C@@H](C)[C@H](O)[C@@H](O)[C@@H]5O)[C@@H](O)[C@H](O)[C@@H]4O)cc3O2)cc1O`, the Potency entry in [1], in [2], in assay [3], in assay [4], in assay [9] and in [5] was “inactive” throughout. Further, the Potency entry in assay [6], in [7] and in assay [8] was “inactive” each time.

For `CCn1c(-c2nonc2N)nc2c(C#CC(C)(C)O)ncc(OC[C@H]3CCCNC3)c21`, the Potency entry in assay [1] and in assay [2] was “inactive” each time. Besides, the Potency in [3] was 14.8 µM (active); in assay [4], 0.0469 µM (active); in assay [6] it was 0.59 µM (active); in assay [7] it was 0.148 µM (active).

For `CS(=O)(=O)Oc1ccc2c(NC(N)=O)c(C(=O)c3ccc(Cl)cc3Cl)oc2c1`, the Potency result in assay [1], in [2], in assay [3] and in assay [9] was “inactive” each time. The Potency in [4] is 14.8 µM (active); in assay [5], 9.35 µM (active); in assay [7] it was 8.33 µM (active); in assay [8], 10.5 µM (active).

As to `COc1ccc(COc2cc3oc(=O)c4cc(C(C)O)ccc4c3cc2OC)cc1` (configuration not stated), the Potency entry in assay [1] and in assay [2] was “inactive” throughout. The Potency was 13.2 µM (active) in assay [3]; 11.8 µM (active) in assay [4]; 16.6 µM (active) in assay [9]; 5.9 µM (active) in [5]; 3.72 µM (active) in assay [7]; 4.69 µM (active) in assay [8].

With `COc1ccc2nc(S(=O)Cc3ncc(C)c(OC)c3C)[nH]c2c1` (configuration not stated), the Potency was 5.08 µM (active) and inactive in assay [1]; 11.4 µM (active) in assay [2]; 18.7 µM (active) in assay [9]. Moreover, the Potency entry in assay [3] and in assay [6] was “inactive” in each case.

On to `Cc1cc(SCc2sc(-c3ccc(C(F)(F)F)cc3)nc2C)ccc1OCC(=O)O`, for which the Potency in assay [1] was 20.2 µM (active) and inactive. Besides, the Potency entry in [2], in [10], in assay [3], in [9], in assay [5] and in [6] was “inactive” in each case. In addition, the Potency entry in [7] and in assay [8] was “inactive” in each case. The call in assay [11] and in assay [12] was inactive.

With `OC[C@H](Cc1ccccc1)Nc1nc(Oc2ccc3c(c2)CCC3)nc2c1ncn2Cc1ccc(-c2ccccc2)cc1`, the Potency result in [1], in [2], in assay [3] and in assay [9] was “inactive” each time.

For `CCn1c(-c2nonc2N)nc2cnc(Oc3cccc(NC(=O)c4ccc(OCCN5CCOCC5)cc4)c3)cc21`, the Potency entry in assay [1] and in assay [2] was “inactive” throughout. For the same molecule, the Potency is 14.8 µM (active) in [3]; 8.33 µM (active) in assay [4]; 5.9 µM (active) in assay [5]; 18.7 µM (active) in assay [6]; 5.9 µM (active) in assay [7].

`CCCn1c(=O)c2[nH]c(C34CC5CC3C[C@@H](C5)C4)nc2n(CCC)c1=O`: the Potency result in assay [1], in [2], in assay [3], in [4], in [7] and in assay [8] was “inactive” each time. For the same molecule, the figures for the Potency in assay [9], in [5] and in assay [6] were 16.6 µM (active), 0.0264 µM (active) and 9.35 µM (active), respectively.

As to `CCOc1cc(N2CCC(O)CC2)ccc1Nc1ncc2c(n1)N(C)c1ccccc1C(=O)N2C`, the Potency result in assay [1] and in assay [2] was “inactive” in each case. The Potency in [3] is 11.8 µM (active); in [4], 4.18 µM (active); in assay [5], 1.32 µM (active); in [6], 10.5 µM (active); in assay [7], 1.05 µM (active); in assay [8], 0.332 µM (active).

Turning to `Nc1cccc(S(=O)(=O)N2CCCN(S(=O)(=O)c3ccc4c(c3)OCCO4)CC2)c1`, the Potency result in assay [1], in assay [2], in assay [3], in [7] and in assay [8] was “inactive” each time. Besides, the Potency in assay [4] is 0.833 µM (active); in [5], 4.18 µM (active).
